Measurements published in the supplement of paper PMC6658780.
Structures can show the parent of a compound that is named as a salt. ± gives the standard deviation of the averaged measurements.

What follows are compounds tested on Klebsiella pneumoniae NCTC-13439 (assay: percent growth inhibition of drug + antibiotic vs DMSO control; higher = more growth inhibition). Settings: antibiotic (0.125x MIC): tigecycline; 20 µM.

Row | Structure (SMILES) | percent growth inhibition
1 | C[C@H](N)[C@H](O)c1cccc(O)c1 [Metaraminol bitartrate] | -12.7 ± 7%
2 | N=C(NCCCCCCNC(=N)NC(=N)Nc1ccc(Cl)cc1)NC(=N)Nc1ccc(Cl)cc1 [Chlorhexidine] | 100.14 ± 0.079%
3 | COc1ccc(OC)c(C(O)CNC(=O)CN)c1 (configuration not stated) [Midodrine hydrochloride] | -2.55 ± 3.2%
4 | COc1c(N2C[C@@H]3CCCN[C@@H]3C2)c(F)cc2c(=O)c(C(=O)O)cn(C3CC3)c12 [Moxifloxacin] | 99.69 ± 0.6%
5 | CC(=O)CCCCn1c(=O)c2c(ncn2C)n(C)c1=O [Pentoxifylline] | 4.32 ± 0.75%
6 | CCN1CCN(c2cc3c(cc2F)c(=O)c(C(=O)O)cn3C2CC2)CC1 [Enrofloxacin] | 69.6 ± 9.7%
7 | NC1CCN(c2c(F)cc3c(=O)c(C(=O)O)cn(C4CC4)c3c2Cl)C1 (configuration not stated) [Clinafloxacin] | 96.8 ± 4.4%
